# PubChem BioAssay
# Target: Left-right determination factor 2 (Homo sapiens) (UniProt O00292)
# Experiment: LEFTY2 binders on small-molecule microarrays, primary screen, biochemical, small-molecule microarray, 635 nm fluorescence scan (AID 1110)
# Details: LEFTY2 binding, higher = more signal
# Chain of Left-right determination factor 2 (Homo sapiens) (O00292 whole entry, looked up): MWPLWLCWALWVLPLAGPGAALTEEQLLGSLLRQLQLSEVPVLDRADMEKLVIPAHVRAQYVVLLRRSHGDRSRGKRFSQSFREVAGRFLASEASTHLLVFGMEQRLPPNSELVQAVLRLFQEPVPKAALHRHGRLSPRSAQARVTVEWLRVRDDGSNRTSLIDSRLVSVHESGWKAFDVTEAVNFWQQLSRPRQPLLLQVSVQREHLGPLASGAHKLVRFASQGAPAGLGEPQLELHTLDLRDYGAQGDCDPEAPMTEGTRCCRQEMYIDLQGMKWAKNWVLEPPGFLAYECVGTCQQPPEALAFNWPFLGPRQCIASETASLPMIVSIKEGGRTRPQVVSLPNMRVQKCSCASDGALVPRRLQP
row,Structure (SMILES),composite z-score
1,[N-]=[N+]=Nc1ccccc1C[C@]1(C(=O)O)N=C(c2ccc(OCCCO)cc2)O[C@H]1c1ccccc1,-1.07
2,CN1C(=O)[C@@]2(Cc3ccccc3)N=C(c3ccc(OCCCO)cc3)O[C@H]2c2ccccc21,0.879
3,NC(=O)[C@@H]1[C@H]2C(=O)O[C@H](c3ccccc3)[C@H](c3ccccc3)N2[C@H](c2ccc(OCCO)cc2)[C@@]12C(=O)Nc1ccc(C#CCCO)cc12,-0.483
4,Cc1ccc(S[C@]2(C(=O)NC(C)C)CC(=O)N(Cc3ccccc3Cl)[C@@H]2c2ccc(CO)cc2)cc1,-1.76
5,CC(C)=CCCC(C)=CC(O)C1C=CC2C(=O)N(c3ccccc3)C(=O)C2N1Nc1ccccc1F (stereo not given),-0.0742
6,COc1cc2c(cc1OC)CN(C(=O)[C@@H]1[C@H]3C(=O)O[C@H](c4ccccc4)[C@H](c4ccccc4)N3[C@H](c3ccc(O)cc3)[C@@]13C(=O)Nc1ccc(C#CCCO)cc13)CC2,0.686
7,COc1cc(NN2C(C(O)C3CCCCC3)C=CC3C(=O)N(C)C(=O)C32)cc(OC)c1OC (stereo not given),0.0347
8,CC(C)C(CO)N1C(=O)[C@@H]2[C@H]3C(=O)OCC=C[C@H]3OC23C=CCN(C(C)(C)C)C(=O)[C@@H]13 (stereo not given in full),-0.15
9,COC(=O)[C@@]1(Cc2ccc(OC)cc2)[C@H]2c3cc(C(=O)N4CCCC4)n(Cc4ccc(S(C)(=O)=O)cc4)c3C[C@H]2CN1C(=O)c1ccccc1,-0.0914
10,CCCNC(=O)[C@@]1(Sc2ccc(C)cc2)CC(=O)N(C2CCCCC2)[C@@H]1c1ccc(CO)cc1I,-0.153
11,CO[C@H]1O[C@H](CO)[C@@H](OC(=O)Nc2ccc(C#N)cc2)[C@@H]2OC(=O)[C@H](Cc3cccc(Br)c3)C/C=C/C[C@@H](Cc3cccc(Br)c3)C(=O)O[C@@H]12,0.721
12,COCCOC(=O)N1C(=O)[C@@]2(c3cc(C#CC4(O)CCCCCC4)ccc31)[C@H](C(=O)N1CCN(c3ncccn3)CC1)[C@H]1C(=O)O[C@H](c3ccccc3)[C@H](c3ccccc3)N1[C@@H]2c1ccccc1OCCO,1.2
13,CCCC=C(CCC)[C@@H](NC(=O)CCc1ccccc1)c1ccc(C(F)(F)F)cc1,-0.203
14,CC(C)[C@H]1NC(=O)[C@@]23C(=O)N[C@@H](Cc4ccccc4)C2[C@H](C)[C@@]2(C)O[C@H]2C3/C=C/CCC/C=C/CNC(=O)[C@H](Cc2ccccc2)NC1=O (stereo not given in full),-0.0883
15,CCCCNC(=O)c1ccc(C#C[Si](C(C)C)(C(C)C)C(C)C)c(OC(C)=O)c1,0.785
16,C=C(/C(=C/C[C@H](OC(=O)c1ccncc1)c1ccccc1OCCO)c1cnc2ccccc2c1)C(C)C,1.05
17,COc1cc(NN2C(C(O)c3cc(OC)c(OC)c(OC)c3)C=CC3C(=O)N(c4ccccc4)C(=O)C32)cc(OC)c1OC (stereo not given),0.307
18,COC(=O)[C@@]1(Cc2ccccc2)[C@H]2c3cc(C(=O)N4CCCC4)n(CCSCCO)c3C[C@H]2CN1C(=O)c1ccccc1,-0.491

row,Structure (SMILES),composite z-score
1,COCCOC(=O)N1C(=O)[C@@]2(c3cc(C#Cc4ccc(OC)cc4)ccc31)[C@H](c1ccc(OCCO)cc1)N1[C@H](c3ccccc3)[C@H](c3ccccc3)OC(=O)[C@H]1[C@@H]2C(=O)Nc1nc2ccccc2s1,0.225
2,COCCOC(=O)N1C(=O)[C@@]2(c3cc(C#CCC(C(=O)OC)C(=O)OC)ccc31)[C@H](c1ccc(O)cc1)N1[C@H](c3ccccc3)[C@H](c3ccccc3)OC(=O)[C@H]1[C@@H]2C(=O)NC[C@H](O)c1ccccc1,0.485
3,CCCCCCCCCCC(O)C1C=CC2C(=O)N(c3ccccc3)C(=O)C2N1Nc1ccccc1F (stereo not given),-0.24
4,COc1ccc(C(O)C2C=CC3C(=O)N(c4ccccc4)C(=O)C3N2Nc2ccc(C(C)C)cc2)c2ccccc12 (stereo not given),-0.146
5,O=C1C2C=CC(C(O)c3cc(C(F)(F)F)cc(C(F)(F)F)c3)N(Nc3ccccc3F)C2C(=O)N1c1ccccc1 (stereo not given),-0.327
6,C=C(CCCC)C(=O)CC[C@@H](OC(=O)c1cccnc1)c1ccc(OCCO)cc1,0.249
7,C=C(/C(=C/C[C@@H](OC(=O)c1ccncc1)c1cccc(OCCO)c1)c1cnc2ccccc2c1)C(C)C,0.775
8,CC(C)CNC(=O)[C@@]1(c2ccc([N+](=O)[O-])cc2)CC(=O)N(C2CCCCC2)[C@@H]1c1ccc(CO)cc1,0.155
9,C[C@]1(C(=O)O)c2ccccc2C(=O)N(Cc2ccc(OC(F)(F)F)cc2)[C@H]1c1ccc(CO)cc1,-0.618
10,C=C(COC)C(=O)CC[C@H](OC(=O)c1cccnc1)c1ccc(CO)o1,0.879
11,COCCOC(=O)N1C(=O)[C@@]2(c3cc(C#CCC(C(=O)OC)C(=O)OC)ccc31)[C@H](C(=O)NC[C@H](O)c1ccccc1)[C@H]1C(=O)O[C@H](c3ccccc3)[C@H](c3ccccc3)N1[C@@H]2c1ccc(O)cc1,0.102
12,Cc1cccc([C@H]2C[C@H]3C(Br)=C[C@@H]2C(=O)[C@]32CO2)c1,0.174
13,C=CCC(OC(C)=O)[C@@H]1[C@@H](N(Cc2ccc(-c3cccc(C(F)(F)F)c3)o2)C(=O)c2cccc3ccccc23)c2cc(OCCCO)ccc2N1C(=O)Cc1ccc(OC)cc1 (stereo not given in full),-0.391
14,CC(C)C[C@@H]1NC(=O)[C@@]23C(=O)N[C@@H](Cc4ccccc4)C2[C@H](C)[C@@]2(C)O[C@H]2C3/C=C/C/C=C\CNC(=O)[C@@H](C)NC1=O (stereo not given in full),0.58
15,CCOC(=O)C1=CCN(S(=O)(=O)c2ccc(C)cc2)C1c1ccccc1 (stereo not given),0.564
16,COCCOC(=O)N1C(=O)[C@@]2(c3ccccc31)[C@H](c1ccccc1OCCO)N1[C@H](c3ccccc3)[C@H](c3ccccc3)OC(=O)[C@H]1[C@@H]2C(N)=O,0.574
17,C=C(COC)C(=O)CC[C@@H](OC(=O)c1cccnc1)c1ccccc1OCCO,0.078
